From the supplement of paper PMC11732987, “Enantioselective OTUD7B fragment discovery through chemoproteomics screening and high-throughput optimisation” (Communications Chemistry, 2025)

Legend:
Experiment in all cases: log2 ratio of Biotin-Ahx-Ub-VS probe labelling (fragment/DMSO); higher = less target engagement (more negative = stronger competition), active = hit call of the paper (q ≤ 0.05, log2 ratio ≤ -1)
Details in all cases: compound concentration: 200 uM; treatment time: 3 h
USP34 = USP34 (UniProt Q70CQ2)
Summary of the method: (§1)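 Using Biotin-Ahx-Ub-VS at 0.5 µM final for 1 h, DUBs were labelled in HEK293T lysate (495 µg per sample) that had first been treated in triplicate with fragment at 200 µM or vehicle for 3 h. NeutrAvidin enrichment, LysC and trypsin digestion and diaPASEF LC-MS/MS followed. Spectronaut label-free quantities were global-median-normalised. Values are average log2 fragment/vehicle ratios by unpaired t-test, using proteins with ≥2 unique peptides.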

USP36 = target: T1, USP36 (UniProt Q9P275)
T1 sequence (whole entry): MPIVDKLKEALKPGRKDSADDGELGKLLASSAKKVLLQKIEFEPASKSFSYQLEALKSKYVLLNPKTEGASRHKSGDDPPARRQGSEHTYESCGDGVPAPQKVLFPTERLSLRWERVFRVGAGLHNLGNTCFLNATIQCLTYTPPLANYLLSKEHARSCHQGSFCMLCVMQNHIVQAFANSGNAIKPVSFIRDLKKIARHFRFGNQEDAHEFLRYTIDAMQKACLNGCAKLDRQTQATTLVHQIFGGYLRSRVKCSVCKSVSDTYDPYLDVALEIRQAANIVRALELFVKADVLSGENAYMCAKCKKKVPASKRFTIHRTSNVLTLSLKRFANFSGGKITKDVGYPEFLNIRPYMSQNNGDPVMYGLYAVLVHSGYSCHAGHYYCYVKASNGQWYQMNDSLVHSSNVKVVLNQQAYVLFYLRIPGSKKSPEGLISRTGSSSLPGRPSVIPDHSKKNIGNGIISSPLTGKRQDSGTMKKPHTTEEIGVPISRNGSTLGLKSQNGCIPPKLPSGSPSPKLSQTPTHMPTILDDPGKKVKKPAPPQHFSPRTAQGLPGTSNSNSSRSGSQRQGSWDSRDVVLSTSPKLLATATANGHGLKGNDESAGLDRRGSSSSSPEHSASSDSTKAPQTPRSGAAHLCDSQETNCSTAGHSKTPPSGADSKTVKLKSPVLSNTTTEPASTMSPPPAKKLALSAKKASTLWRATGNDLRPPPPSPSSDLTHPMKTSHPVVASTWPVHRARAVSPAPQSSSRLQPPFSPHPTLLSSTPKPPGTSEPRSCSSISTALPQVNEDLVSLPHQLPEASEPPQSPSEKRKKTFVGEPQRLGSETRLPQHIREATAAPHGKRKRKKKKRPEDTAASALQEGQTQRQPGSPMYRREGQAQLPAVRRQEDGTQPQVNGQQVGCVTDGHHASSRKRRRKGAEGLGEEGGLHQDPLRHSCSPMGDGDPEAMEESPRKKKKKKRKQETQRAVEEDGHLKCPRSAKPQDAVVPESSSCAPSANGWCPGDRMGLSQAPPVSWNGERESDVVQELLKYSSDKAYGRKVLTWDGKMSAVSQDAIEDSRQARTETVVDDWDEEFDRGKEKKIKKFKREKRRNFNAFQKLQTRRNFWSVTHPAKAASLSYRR
Summary of the method: as §1

USP38 = target: T2, USP38 (UniProt Q8NB14)
T2 sequence (whole entry): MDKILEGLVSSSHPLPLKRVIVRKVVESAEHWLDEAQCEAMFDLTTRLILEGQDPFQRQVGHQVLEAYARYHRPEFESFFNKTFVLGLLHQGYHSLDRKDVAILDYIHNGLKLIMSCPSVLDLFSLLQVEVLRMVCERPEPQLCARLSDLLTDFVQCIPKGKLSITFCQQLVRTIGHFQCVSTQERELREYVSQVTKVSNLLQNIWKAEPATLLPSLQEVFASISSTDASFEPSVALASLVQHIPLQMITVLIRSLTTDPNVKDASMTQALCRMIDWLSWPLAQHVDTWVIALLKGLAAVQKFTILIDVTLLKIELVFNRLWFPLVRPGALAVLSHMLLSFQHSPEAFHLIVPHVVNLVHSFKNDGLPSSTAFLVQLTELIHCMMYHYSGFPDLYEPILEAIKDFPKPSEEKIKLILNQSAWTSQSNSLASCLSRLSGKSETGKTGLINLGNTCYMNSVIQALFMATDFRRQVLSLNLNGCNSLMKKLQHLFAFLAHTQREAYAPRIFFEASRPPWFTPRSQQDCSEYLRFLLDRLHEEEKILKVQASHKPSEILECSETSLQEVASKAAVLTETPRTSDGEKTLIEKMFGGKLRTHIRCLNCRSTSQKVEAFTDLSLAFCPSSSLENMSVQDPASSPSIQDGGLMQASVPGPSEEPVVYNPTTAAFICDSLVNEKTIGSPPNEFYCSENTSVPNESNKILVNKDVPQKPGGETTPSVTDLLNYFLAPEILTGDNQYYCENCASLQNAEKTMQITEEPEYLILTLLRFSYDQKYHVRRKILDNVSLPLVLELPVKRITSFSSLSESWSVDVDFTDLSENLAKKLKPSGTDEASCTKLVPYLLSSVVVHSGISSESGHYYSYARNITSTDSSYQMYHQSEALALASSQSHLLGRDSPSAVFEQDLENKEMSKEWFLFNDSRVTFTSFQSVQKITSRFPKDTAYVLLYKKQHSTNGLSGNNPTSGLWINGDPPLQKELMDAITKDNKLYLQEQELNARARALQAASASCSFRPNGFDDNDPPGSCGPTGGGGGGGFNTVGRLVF
Summary of the method: as §1

USP39 = target: T3, USP39 (UniProt Q53GS9)
T3 sequence (whole entry): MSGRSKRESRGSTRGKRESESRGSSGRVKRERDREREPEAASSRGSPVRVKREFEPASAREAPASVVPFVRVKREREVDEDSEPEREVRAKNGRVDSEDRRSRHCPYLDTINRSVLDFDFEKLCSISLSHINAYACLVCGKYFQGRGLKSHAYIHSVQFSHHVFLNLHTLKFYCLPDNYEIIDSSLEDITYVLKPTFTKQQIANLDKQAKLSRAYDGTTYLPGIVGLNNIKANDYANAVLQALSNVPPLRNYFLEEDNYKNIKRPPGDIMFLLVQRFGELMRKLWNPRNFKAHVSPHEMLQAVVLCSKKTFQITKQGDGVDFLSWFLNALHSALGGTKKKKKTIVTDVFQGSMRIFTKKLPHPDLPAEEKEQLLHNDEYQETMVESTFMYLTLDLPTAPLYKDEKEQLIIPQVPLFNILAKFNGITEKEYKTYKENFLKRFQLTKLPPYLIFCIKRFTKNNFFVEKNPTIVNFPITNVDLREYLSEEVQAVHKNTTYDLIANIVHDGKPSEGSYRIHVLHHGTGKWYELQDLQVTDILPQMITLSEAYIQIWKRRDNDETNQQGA
Summary of the method: as §1

USP4 = target: T4, USP4 (UniProt Q13107)
T4 sequence (whole entry): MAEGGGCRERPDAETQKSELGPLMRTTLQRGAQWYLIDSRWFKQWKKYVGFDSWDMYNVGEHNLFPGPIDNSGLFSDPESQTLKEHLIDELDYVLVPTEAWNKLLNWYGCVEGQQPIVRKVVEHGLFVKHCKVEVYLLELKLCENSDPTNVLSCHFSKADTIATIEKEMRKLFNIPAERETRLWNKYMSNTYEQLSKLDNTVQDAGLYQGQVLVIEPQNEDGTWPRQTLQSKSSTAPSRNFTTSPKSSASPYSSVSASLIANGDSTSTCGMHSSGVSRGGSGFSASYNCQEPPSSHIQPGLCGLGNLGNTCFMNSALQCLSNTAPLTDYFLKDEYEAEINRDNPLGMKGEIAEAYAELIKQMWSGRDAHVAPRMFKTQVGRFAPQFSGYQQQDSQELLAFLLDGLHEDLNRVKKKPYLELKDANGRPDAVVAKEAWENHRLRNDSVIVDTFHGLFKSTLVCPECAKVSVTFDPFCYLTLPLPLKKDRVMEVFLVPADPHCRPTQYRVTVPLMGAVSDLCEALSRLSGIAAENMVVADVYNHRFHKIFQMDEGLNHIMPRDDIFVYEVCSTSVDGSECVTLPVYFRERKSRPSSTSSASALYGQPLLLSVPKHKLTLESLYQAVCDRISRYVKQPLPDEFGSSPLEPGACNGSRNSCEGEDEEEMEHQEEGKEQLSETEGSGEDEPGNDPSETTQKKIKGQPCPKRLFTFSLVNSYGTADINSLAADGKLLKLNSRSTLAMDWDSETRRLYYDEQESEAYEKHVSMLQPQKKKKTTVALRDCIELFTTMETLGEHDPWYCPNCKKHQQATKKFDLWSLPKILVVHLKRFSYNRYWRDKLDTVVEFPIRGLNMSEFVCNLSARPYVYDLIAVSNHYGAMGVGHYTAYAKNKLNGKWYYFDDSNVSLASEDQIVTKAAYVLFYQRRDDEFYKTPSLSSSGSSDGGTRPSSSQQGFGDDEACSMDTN
Summary of the method: as §1

Measured: log2 ratio of Biotin-Ahx-Ub-VS probe labelling

Sequence of USP34 (Q70CQ2 whole entry, the tested form may be a part): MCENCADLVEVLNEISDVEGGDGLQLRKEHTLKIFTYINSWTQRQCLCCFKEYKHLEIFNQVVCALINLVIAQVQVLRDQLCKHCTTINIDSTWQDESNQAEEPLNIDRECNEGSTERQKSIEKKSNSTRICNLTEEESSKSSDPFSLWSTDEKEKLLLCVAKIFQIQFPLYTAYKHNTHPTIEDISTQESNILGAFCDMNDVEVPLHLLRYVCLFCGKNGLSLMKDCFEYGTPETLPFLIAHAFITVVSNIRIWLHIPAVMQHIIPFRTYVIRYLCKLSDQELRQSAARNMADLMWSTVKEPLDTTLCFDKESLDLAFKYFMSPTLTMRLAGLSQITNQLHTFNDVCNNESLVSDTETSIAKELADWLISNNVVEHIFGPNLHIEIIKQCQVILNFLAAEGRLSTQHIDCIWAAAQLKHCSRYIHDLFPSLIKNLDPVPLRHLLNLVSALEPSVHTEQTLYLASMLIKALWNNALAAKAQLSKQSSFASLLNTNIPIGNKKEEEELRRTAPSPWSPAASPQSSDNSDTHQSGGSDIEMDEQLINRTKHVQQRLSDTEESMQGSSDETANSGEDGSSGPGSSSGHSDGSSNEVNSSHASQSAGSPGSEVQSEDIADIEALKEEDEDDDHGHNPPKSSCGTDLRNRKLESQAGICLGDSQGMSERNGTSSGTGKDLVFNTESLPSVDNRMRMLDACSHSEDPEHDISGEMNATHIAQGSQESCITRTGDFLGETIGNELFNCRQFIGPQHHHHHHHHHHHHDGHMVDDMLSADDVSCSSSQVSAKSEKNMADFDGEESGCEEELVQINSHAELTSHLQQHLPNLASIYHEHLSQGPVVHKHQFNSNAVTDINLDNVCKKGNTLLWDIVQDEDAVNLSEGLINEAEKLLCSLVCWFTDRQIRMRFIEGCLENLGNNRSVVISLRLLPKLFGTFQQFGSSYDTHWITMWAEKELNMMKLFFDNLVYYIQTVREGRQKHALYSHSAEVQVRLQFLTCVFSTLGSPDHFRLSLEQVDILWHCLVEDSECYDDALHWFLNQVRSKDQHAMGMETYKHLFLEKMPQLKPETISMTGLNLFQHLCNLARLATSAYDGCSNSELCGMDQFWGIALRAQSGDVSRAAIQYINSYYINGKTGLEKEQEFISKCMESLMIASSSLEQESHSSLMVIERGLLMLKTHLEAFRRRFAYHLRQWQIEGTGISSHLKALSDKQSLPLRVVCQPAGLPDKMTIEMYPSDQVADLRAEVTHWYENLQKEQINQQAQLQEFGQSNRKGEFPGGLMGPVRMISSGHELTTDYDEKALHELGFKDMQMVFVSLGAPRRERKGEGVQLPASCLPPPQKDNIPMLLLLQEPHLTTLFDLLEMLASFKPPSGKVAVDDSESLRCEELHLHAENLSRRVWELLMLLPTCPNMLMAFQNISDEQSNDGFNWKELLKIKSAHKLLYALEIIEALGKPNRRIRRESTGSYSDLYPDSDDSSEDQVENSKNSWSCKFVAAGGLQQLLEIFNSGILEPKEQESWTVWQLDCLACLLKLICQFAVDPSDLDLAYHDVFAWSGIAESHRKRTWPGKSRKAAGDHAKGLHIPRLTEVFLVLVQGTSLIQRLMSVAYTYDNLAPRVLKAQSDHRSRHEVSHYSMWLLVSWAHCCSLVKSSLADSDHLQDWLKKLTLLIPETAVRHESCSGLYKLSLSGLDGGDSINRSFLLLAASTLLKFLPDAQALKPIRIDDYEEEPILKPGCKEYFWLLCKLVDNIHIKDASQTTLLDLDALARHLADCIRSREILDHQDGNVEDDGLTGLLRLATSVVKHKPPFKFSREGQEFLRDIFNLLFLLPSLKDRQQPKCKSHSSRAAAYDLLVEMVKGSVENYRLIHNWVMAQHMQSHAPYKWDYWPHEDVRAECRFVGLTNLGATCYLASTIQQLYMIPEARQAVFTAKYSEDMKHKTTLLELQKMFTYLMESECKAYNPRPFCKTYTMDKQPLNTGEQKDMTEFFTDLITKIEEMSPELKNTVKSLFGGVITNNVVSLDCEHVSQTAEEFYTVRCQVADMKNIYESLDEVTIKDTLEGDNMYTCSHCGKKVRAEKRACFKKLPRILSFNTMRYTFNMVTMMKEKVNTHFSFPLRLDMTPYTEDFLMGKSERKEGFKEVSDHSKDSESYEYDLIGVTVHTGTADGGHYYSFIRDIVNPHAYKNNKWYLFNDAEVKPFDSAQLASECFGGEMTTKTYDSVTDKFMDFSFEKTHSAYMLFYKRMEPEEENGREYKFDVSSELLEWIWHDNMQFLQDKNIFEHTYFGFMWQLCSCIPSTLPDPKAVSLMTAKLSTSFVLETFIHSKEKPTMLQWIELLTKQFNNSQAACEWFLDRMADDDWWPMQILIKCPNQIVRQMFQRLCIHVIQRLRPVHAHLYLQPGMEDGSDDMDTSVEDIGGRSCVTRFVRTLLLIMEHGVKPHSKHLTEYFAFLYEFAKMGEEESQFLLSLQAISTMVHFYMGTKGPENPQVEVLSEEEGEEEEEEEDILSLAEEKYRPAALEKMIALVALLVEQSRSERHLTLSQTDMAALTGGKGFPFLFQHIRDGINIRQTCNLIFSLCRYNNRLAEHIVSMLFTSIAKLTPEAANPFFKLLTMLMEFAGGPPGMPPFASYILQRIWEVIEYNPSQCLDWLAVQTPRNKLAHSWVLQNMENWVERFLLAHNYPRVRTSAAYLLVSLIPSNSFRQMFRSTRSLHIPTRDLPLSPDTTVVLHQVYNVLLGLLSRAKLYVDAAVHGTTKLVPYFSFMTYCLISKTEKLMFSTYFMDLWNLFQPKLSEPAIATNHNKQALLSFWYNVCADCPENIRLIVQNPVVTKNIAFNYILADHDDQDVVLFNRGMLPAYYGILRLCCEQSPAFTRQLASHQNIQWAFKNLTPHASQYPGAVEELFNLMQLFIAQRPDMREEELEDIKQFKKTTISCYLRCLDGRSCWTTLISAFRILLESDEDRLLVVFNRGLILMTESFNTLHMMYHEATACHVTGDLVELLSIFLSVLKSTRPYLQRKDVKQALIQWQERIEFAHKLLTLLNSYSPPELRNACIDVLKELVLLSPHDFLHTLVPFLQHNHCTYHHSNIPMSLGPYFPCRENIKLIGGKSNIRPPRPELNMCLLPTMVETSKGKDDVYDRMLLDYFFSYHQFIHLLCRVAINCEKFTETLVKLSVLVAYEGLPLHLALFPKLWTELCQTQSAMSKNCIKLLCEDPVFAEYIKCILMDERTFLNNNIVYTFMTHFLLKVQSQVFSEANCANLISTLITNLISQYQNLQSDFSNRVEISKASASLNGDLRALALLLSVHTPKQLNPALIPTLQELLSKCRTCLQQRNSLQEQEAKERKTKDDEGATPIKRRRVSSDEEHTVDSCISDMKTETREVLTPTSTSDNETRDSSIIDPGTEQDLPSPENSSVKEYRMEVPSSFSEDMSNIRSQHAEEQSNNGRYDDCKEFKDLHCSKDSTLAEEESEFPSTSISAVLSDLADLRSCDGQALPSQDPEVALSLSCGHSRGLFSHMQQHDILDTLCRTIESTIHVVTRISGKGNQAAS

O=C(CCl)N1CCc2sccc2C1
inactive: USP34 -0.165 | USP36 -0.212 | USP38 -0.305 | USP39 0.0206 | USP4 -0.861
